From PubChem BioAssay
NS1 function inh: influenza NS1 inhibition | AID 2326 | Potency, µM (titrated, usually from 46.1 µM), inactives show top-dose activity, positive = more growth | 270,000 compounds, 0.4% hits; calls by dose curve; further: actives are rising curves; nearly all actives have a fitted effect of over 50% in size
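Read-out: OD600 growth recovery of NS1-expressing budding yeast. Cells grown overnight at 30C in -URA glucose medium, washed, resuspended and diluted 1:100 in 2% galactose assay medium, pH 6.0. Same strain lacking NS1 served as positive control.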
Pf growth 96h: P. falciparum growth inhibition at 96 hours | P. falciparum luciferase reporter growth, 96 h | 320,000 compounds, 6.9% hits | AID 504834 | Potency, µM (titrated, usually from 28.7 µM), without a hit: top-dose activity change, negative = inhibition, hits mostly inhibitors; further: on the % scale 0 is the no-effect control and ±100 the full control effect
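96 h incubation, 37 C, 5% CO2, of luciferase-reporter P. falciparum-infected RBCs (2% hematocrit, 0.05% parasitemia final) with test compounds; endpoint luminescence.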
HCV inhibitor: inhibitors of hepatitis C virus infection; Potency, µM (titrated, usually from 41.8 µM), inactives show top-dose activity change, negative = inhibition, usual class: inhibitors; Huh7.5.1 HCVcc-Cre infection, luciferase reporter, 44 h; AID 651820; 340,000 compounds, 3.4% hits; further: on the % scale 0 is the no-effect control and ±100 the full control effect
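Infectious HCVcc-Cre (~0.5 moi) was added to cells just after compound, with cells seeded 4 h earlier at 1,000 per well. Luciferase activity after 44 h culture reported infection; substrate was incubated 15 min at room temperature before reading.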
Pf growth 48h: P. falciparum growth inhibition at 48 hours (one generation); P. falciparum luciferase growth in erythrocytes, 48 h; 310,000 compounds, 5.9% hits; AID 504832; Potency, µM (highest dose often 28.7 µM), for inactives: at the highest dose activity change, negative = inhibition, hits mostly inhibitors; further: on the % scale 0 is the no-effect control and ±100 the full control effect
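A one-generation exposure of luciferase-tagged malaria parasites in RPMI 1640/Albumax erythrocyte culture, 37 C and 5% CO2. Inhibition is inferred from decreased luminescence after adding detection reagent.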
Vaccinia Venus: inhibitors of vaccinia virus (Venus reporter); Vaccinia virus Venus reporter expression, fluorescence; Potency, µM (titrated, usually from 36.5 µM), for inactives: at the top dose activity change, negative = inhibition, most hits filed as inhibitors; 330,000 compounds, 0.46% hits; calls by dose curve; tested in A549 cells; further: on the % scale 0 is the no-effect control and ±100 the full control effect; nearly all actives have a fitted effect of over 30% in size
Vaccinia mCherry: inhibitors of vaccinia virus infection (mCherry reporter signal); Vaccinia virus mCherry reporter infection, fluorescence; Potency, µM (top dose mostly 36.5 µM), inactives show at the highest dose activity change, negative = inhibition, usual class: inhibitors; 310,000 compounds, 0.63% hits; AID 720579; calls by dose curve; tested in A549 cells; further: on the % scale 0 is the no-effect control and ±100 the full control effect; nearly all actives have a fitted effect of over 35% in size
Active calls of the source: *. Only some compounds are listed: those with a hit (about 11% of all), similar ones and a draw of the others. Unless noted, the call rests on the fitted dose curve; in most records, active means well fitted inhibition curve with a large enough effect; inconclusive means small, poorly fitted or top-dose-only effect, or another doubt; inactive means no such curve, though single readings can be large or run the other way. Potency means the concentration at half of the fitted maximal effect.

How did Cc1cc(C)cc(N2C(N)=NC(N)=NC2c2ccccc2F)c1 (configuration not stated) do in these assays?
NS1 function inh: 3%; Pf growth 96h: 36%; HCV inhibitor: -13%; Pf growth 48h: 3.3µM*

How did CC(CN1CCCCCC1)C(=O)NN (configuration not stated) do in these assays?
Pf growth 96h: 36%; HCV inhibitor: 7%; Pf growth 48h: 11%; Vaccinia Venus: 9%; Vaccinia mCherry: 0%

Results for Cc1ccc(S(=O)(=O)c2nc(NN(C)C)sc2Cl)cc1 ?
Pf growth 96h: 2%; HCV inhibitor: -25%; Pf growth 48h: -10%; Vaccinia Venus: -13%; Vaccinia mCherry: -24%

What do the screens show for `O=C(CCCN1C(=O)c2cccnc2Oc2ccc(Cl)cc21)N1CCCCC1`?
NS1 function inh: 3%; Pf growth 96h: 13µM*; HCV inhibitor: 0%; Pf growth 48h: inconclusive

What do the screens show for `COc1cc(Br)cc2cc(C(=O)N3CCOCC3)c(=O)oc12`?
NS1 function inh: 20%; Pf growth 96h: 3.3µM*; HCV inhibitor: 17%; Pf growth 48h: 39%; Vaccinia Venus: -16%; Vaccinia mCherry: -15%

How did CC1CCN(c2nc3ccc(C(=O)N4CCN(Cc5ccccc5)CC4)cc3s2)CC1 do in these assays?
NS1 function inh: 0%; Pf growth 96h: -17%; HCV inhibitor: 11µM*; Vaccinia Venus: inconclusive; Vaccinia mCherry: inconclusive

What do the screens show for `CCOc1ccc(Sc2cc(C(=O)NCc3ccc(C)cc3)c3ccccc3n2)cc1`?
Vaccinia Venus: -11%; Vaccinia mCherry: -11%

Results for CCOc1ccc2[nH]c3c(N4CCc5ccccc5C4)ncnc3c2c1 ?
NS1 function inh: -5%; Pf growth 96h: 13µM*; HCV inhibitor: -79%; Pf growth 48h: inconclusive; Vaccinia Venus: inconclusive; Vaccinia mCherry: 3.5µM*

How did Cc1sc(NC(=O)CSc2nc(N)cc(N)n2)c(C#N)c1C do in these assays?
NS1 function inh: 0%; Pf growth 96h: -21%; HCV inhibitor: inconclusive; Pf growth 48h: -3%; Vaccinia Venus: -15%; Vaccinia mCherry: -25%

What do the screens show for `CCOC(=O)c1c(NC(=O)C(Sc2ccccc2)c2ccccc2)sc(C(=O)N(C)C)c1C` (configuration not stated)?
NS1 function inh: inconclusive; Pf growth 96h: inconclusive; HCV inhibitor: inconclusive; Pf growth 48h: 3.3µM*; Vaccinia Venus: inconclusive; Vaccinia mCherry: inconclusive

How did COc1ccc(Cn2c(SCC(=O)Nc3ccc(OC)cc3)nc3ccccc32)cc1 do in these assays?
Vaccinia Venus: -25%; Vaccinia mCherry: -17%

Results for O=C(C1CCN(S(=O)(=O)c2c(Cl)cccc2Cl)CC1)N1CCCC1 ?
HCV inhibitor: 16%; Vaccinia Venus: -19%; Vaccinia mCherry: -1%

What do the screens show for `Cc1cccc(NC(=O)CCc2ccc(N3C(N)=NC(N)=NC3(C)C)cc2)c1`?
Vaccinia Venus: inconclusive; Vaccinia mCherry: 5.6µM*

What do the screens show for `CN(C)S(=O)(=O)c1ccc2c(c1)c(=O)c(C(=O)NCCCN1CCCCCC1)cn2C`?
NS1 function inh: -25%; Pf growth 96h: inconclusive; HCV inhibitor: 1%; Pf growth 48h: -8%; Vaccinia Venus: -1%; Vaccinia mCherry: -9%

How did CC(C)C[C@H]1CNC(=S)N1C[C@H]1CCCN1C[C@H](Cc1ccc(O)cc1)N1C[C@H](Cc2ccccc2)N(CC2CCCCC2)C1=S do in these assays?
Vaccinia Venus: -17%; Vaccinia mCherry: 0%

What do the screens show for `CCc1ccc(CCN2C(=O)c3ccccc3C2=O)nc1`?
NS1 function inh: 0%; Pf growth 96h: 0%; HCV inhibitor: -10%; Pf growth 48h: 49%; Vaccinia Venus: 5%; Vaccinia mCherry: inactive

How did Cc1ncc(CO)c(/C=N/NC(=O)c2cc(O)c(O)c(O)c2)c1O do in these assays?
Pf growth 96h: inconclusive; Pf growth 48h: 2.6µM*

What do the screens show for `CCCN(C(=O)c1ccc2c(=O)n3c(nc2c1)CCCCC3)c1cccc(Cl)c1`?
Vaccinia Venus: -21%; Vaccinia mCherry: inactive

Results for Cc1ccc(OCCOC(=O)Nc2ccccc2)cc1 ?
NS1 function inh: 6%; Pf growth 96h: 1%; HCV inhibitor: 10%; Pf growth 48h: 1%; Vaccinia Venus: -15%; Vaccinia mCherry: -11%

Results for COC(=O)C1=C(C)N(Cc2ccccc2)C(=NCc2ccccc2)N[C@H]1c1cccc(C(F)(F)F)c1 ?
HCV inhibitor: inconclusive; Vaccinia Venus: 14µM*; Vaccinia mCherry: inconclusive

How did O=C1CN(C(=O)CN2C(=O)NC(c3ccccc3)(c3ccccc3)C2=O)c2ccccc2N1 do in these assays?
HCV inhibitor: 10%

What do the screens show for `Cc1nnc(NC(=O)c2ccccc2Br)s1`?
NS1 function inh: -17%; Pf growth 96h: 58%; HCV inhibitor: 20%; Pf growth 48h: 65%; Vaccinia Venus: -8%; Vaccinia mCherry: -13%

Results for Cc1ccccc1C(=O)N1CCC(C(=O)Nc2ccc(C)c(S(=O)(=O)N3CCCCC3)c2)CC1 ?
Pf growth 96h: inconclusive; HCV inhibitor: 10µM*; Pf growth 48h: 13µM*

Results for COC(=O)c1c(NC(=O)C2CC=CCC2C(=O)O)sc(C(N)=O)c1C (configuration not stated) ?
NS1 function inh: inconclusive; HCV inhibitor: 3%; Vaccinia Venus: 2%

How did CCOC(=O)C(NC(C)=O)C(OC(C)=O)c1cccc([N+](=O)[O-])c1 (configuration not stated) do in these assays?
NS1 function inh: -3%; Pf growth 96h: 10%; HCV inhibitor: 4%; Pf growth 48h: 40%; Vaccinia Venus: 3%; Vaccinia mCherry: -6%

Results for CCOc1ccc(NC(=O)CSc2ncc(-c3ccc(F)cc3)n2Cc2ccco2)cc1 ?
NS1 function inh: -2%; Pf growth 96h: inconclusive; HCV inhibitor: 10µM*; Pf growth 48h: inconclusive; Vaccinia Venus: -10%; Vaccinia mCherry: -25%

What do the screens show for `Cc1cc(C)nc(NS(=O)(=O)c2ccc(NC(=O)C3(c4ccc([N+](=O)[O-])cc4)CCCC3)cc2)n1`?
NS1 function inh: 8%; Pf growth 96h: 9.3µM*; HCV inhibitor: 22%; Pf growth 48h: 10%; Vaccinia Venus: -18%; Vaccinia mCherry: -23%

How did CN(C)c1ccc(P(=O)(OC2CCCCC2)C(Nc2ccccc2)c2cccnc2)cc1 (configuration not stated) do in these assays?
NS1 function inh: -1%; Pf growth 96h: 2.9µM*; HCV inhibitor: -13%; Pf growth 48h: 9.3µM*; Vaccinia Venus: -19%; Vaccinia mCherry: inactive

What do the screens show for `COc1ccc(C[C@H]2CN3C(=NC[C@@H]3C(C)C)N2CCNC(=O)c2ccc(C)c(Br)c2)cc1`?
NS1 function inh: 0%; Pf growth 96h: 2.1µM*; HCV inhibitor: -24%; Pf growth 48h: inconclusive; Vaccinia Venus: inconclusive; Vaccinia mCherry: -28%
